The list is not random: actives were taken first. Their share in the collection is about 2.3%.
CHO-K1 Ca ag: counter-screen for M1 agonists: effect in parental CHO-K1 cells. Fluo-8 calcium fluorescence; scaled to maximal ATP response, vehicle zero. activation, % at 3 µM. actives 0.48% (n = 360,000); in the data active means activation above about 15%;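 further: untransfected CHO-K1 host cells lacking M1 receptor as counterscreen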
CHO-K1 Ca antag: counter-screen for M1 antagonists: effect in parental CHO-K1 cells; ATP-induced calcium, Fluo-8 fluorescence; inhibition, % at 3 µM; actives 0.6% (n = 360,000);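 active means inhibition above a per-plate cutoff, the plate's mean sample inhibition plus 3 SD, cut at about 24% in these data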;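 further: 0% = DMSO plus EC80 ATP and 100% = DMSO alone without ATP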
M1 PAM: human M1 muscarinic receptor positive allosteric modulators, primary screen, CHO-K1 cells, Fluo-8 calcium fluorescence, 1536-well; activation, % at 3 µM; AID 588819, 2011; Muscarinic acetylcholine receptor M1 (Homo sapiens), P11229; CHO-K1 hM1, ACh EC20; 0% = ACh EC20, 100% = maximal ACh; actives 0.088% (n = 360,000); in the data active means activation above about 19%, passing the limit was not always enough
Target sequence (P11229 whole entry, looked up): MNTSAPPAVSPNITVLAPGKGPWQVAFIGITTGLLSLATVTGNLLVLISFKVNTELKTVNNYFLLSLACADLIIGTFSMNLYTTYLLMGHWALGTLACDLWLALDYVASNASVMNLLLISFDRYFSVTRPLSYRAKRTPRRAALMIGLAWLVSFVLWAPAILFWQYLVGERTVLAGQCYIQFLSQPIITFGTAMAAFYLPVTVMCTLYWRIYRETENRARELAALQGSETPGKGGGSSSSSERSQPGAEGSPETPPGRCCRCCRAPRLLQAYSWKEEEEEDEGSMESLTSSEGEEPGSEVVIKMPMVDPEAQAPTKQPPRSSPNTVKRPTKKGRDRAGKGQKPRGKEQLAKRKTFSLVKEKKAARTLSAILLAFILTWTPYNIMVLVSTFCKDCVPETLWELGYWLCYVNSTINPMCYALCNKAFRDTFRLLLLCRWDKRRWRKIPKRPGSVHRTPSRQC
M1 ag: human M1 muscarinic receptor agonists, primary screen, Fluo-8 calcium fluorescence, CHO-K1 cells, HTS | Muscarinic acetylcholine receptor M1 (Homo sapiens), P11229 | CHO-K1 hM1, agonist mode; 0% DMSO, 100% acetylcholine EC100 | activation, % at 3 µM | actives 0.33% (n = 360,000);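 active means activation above the run's mean compound activation plus 3 SD, cut at about 16% in these data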;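 further: peak over basal fluorescence ratio within a 140 s kinetic read after compound addition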
M1 antag: human M1 muscarinic receptor antagonists, primary screen, CHO-K1 cells, Fluo-8 calcium fluorescence, 1536-well. actives 1.3% (n = 360,000). CHO-K1 hM1, ACh EC80 antagonist. Muscarinic acetylcholine receptor M1 (Homo sapiens), P11229. inhibition, % at 3 µM;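 active means percent inhibition above its own plate's cutoff, namely the mean of that plate's compound wells plus 3 SD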;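 further: peak over basal fluorescence ratio during 140 s after agonist addition; 0% = ACh EC80 plus DMSO and 100% = DMSO alone without agonist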
M1 PAM parental: nonselective calcium activators in parental CHO-K1 cells, primary screen, counter-screen for M1 PAM project, cell-based, Fluo-8 calcium fluorescence, full deck, 1536-well; actives 0.02% (n = 360,000); ATP EC20; 0% at ATP EC20, 100% at ATP max; activation, % at 3 µM; AID 602247, 2012;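 active means activation above the run cutoff, the mean activation of all test compounds plus 3 SD, cut at about 40% in these data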;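 further: peak over basal fluorescence ratio in a 140 s read after ATP addition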
An asterisk follows results filed as active.

SMILES	CHO-K1 Ca ag	CHO-K1 Ca antag	M1 PAM	M1 ag	M1 antag	M1 PAM parental
Cc1ccc2nc(N)nnc2c1	1	-14	11	1	-17	20
CCCN1C(=O)/C(=C/c2ccc(OCC(=O)OCC)cc2)NC1=S	11	-11	4	2	-4	21
Cc1nnc(C)c2c(C)n(Cc3ccc4c(c3)OCO4)c(C)c12	0	24*	-12	-6	14	-8
Cn1c(=O)oc2cc(S(=O)(=O)CCC(=O)Nc3ccccc3)ccc21	2	-12	2	-2	1	16
COc1cc(/C=N/n2nnnc2N)ccc1OCC(N)=O	0	14	-1	0	6	12
CCOC1=C2[C@@H](CN(S(=O)(=O)c3ccc(C)cc3)[C@H]2c2ccc(CC)cc2)[C@H]2C(=O)N(c3ccccc3)C(=O)[C@H]2C1	0	3	-3	-5	-3	4
CCC1(c2ccccc2)NC(=O)N(CC(=O)NCc2ccc(OC)cc2)C1=O (stereo not given)	0	-15	4	1	-16	17
Cc1ccc(NC(=O)C2(C)CCN2C(=O)Cc2ccc(-c3ccccc3)cc2)cc1 (stereo not given)	8	5	-15	19*	20	13
O=C(CCN1C(=O)/C(=C/c2ccccc2F)SC1=S)NCCc1ccc(O)cc1	16*	10	-12	3	32*	12
O=C(COC(=O)c1ccc(O)cc1)Nc1cc(S(=O)(=O)N2CCOCC2)ccc1Cl	7	-6	2	4	2	-5
COc1ccc(S(=O)(=O)NCC2CCCN(Cc3ccccc3Cl)C2)cc1 (stereo not given)	0	3	-24	-6	51*	-14
CC(C)N(CC#CCC(O)(c1ccccc1)c1ccccc1)C(C)C	1	-8	-23	-10	39*	22
CN1CCC(N(C)C(=S)Nc2ccc(SC(F)F)cc2)CC1	1	-6	-3	18*	-1	9
Cc1scc2c1N(C(=O)CN1CCN(C)CC1)c1ccccc1NC2=O	0	-6	-26	-6	98*	15
O=c1c(O)c(-c2ccc(O)cc2)oc2cc(O)cc(O)c12	2	-8	15	19*	-7	8
CCOc1ccccc1CN1CCN(CC2=Cc3cc(OC)ccc3OC2)CC1CCO (stereo not given)	2	-2	-19	-7	34*	18
CN(C(=O)COC(=O)c1ccc(S(=O)(=O)N2CCCC2)cc1)c1ccccc1	4	-18	-22	-6	50*	13
CCN(CC)S(=O)(=O)c1cccc(C(=O)N/N=C/c2ccc(O)c(O)c2O)c1	0	0	26*	-6	6	-7
CCc1nc2ccc(C(=O)NCCc3c[nH]c4ccccc34)cn2c1N(C)CCCc1ccccc1	1	-14	-18	-8	15	11
C=CCSc1nsc(NC(=O)Nc2ccc(F)cc2)n1	14	25*	-13	5	31*	13
O=C(NC(=S)NNC(=O)c1ccco1)c1ccc(Br)cc1	18*	-2	2	25*	-4	6
O=C(CN1CCN(Cc2cccc(F)c2)CC1)Nc1ccccc1F	2	-6	3	-10	-10	8
CC(=O)N1CCN(CC(=O)Nc2cccc(S(=O)(=O)N3CCCCC3)c2)CC1	1	-5	11	-4	-21	-10
CN(c1ccccc1)S(=O)(=O)c1cccc(NC(=O)COc2cccc([N+](=O)[O-])c2)c1	7	-11	-10	-3	13	-5
O=C1CC(=C(c2ccccc2)c2ccccc2)C(=O)N1CCCN1CCN(c2cccc(Cl)c2)CC1	0	-19	-20	-5	38*	22
SMILES	CHO-K1 Ca ag	CHO-K1 Ca antag	M1 PAM	M1 ag	M1 antag	M1 PAM parental
COc1ccc(C2=NN(C(=O)COC(=O)c3ccc(NC(=O)CC#N)cc3)C(c3ccco3)C2)cc1 (stereo not given)	2	-18	3	-3	2	6
CCOC(=O)c1csc(N)n1	3	-9	9	-5	-11	18
Cc1c(NC(=O)C(C)OC(=O)CCOc2ccccc2)c(=O)n(-c2ccccc2)n1C (stereo not given)	-1	9	4	-3	1	-3
CC(=O)C1=CCC(c2ccc(C)cc2)N(S(=O)(=O)c2ccc(C)cc2)C1 (stereo not given)	2	2	-4	-4	-4	3
CCOc1ccc(NC(=O)C(CC)n2nc(C)c3c(C)n(-c4ccccc4)nc3c2=O)cc1 (stereo not given)	-2	-16	15	-6	-23	17
Cc1nc(SCC(=O)NC2CCS(=O)(=O)C2)c2c3c(sc2n1)CCCC3 (stereo not given)	0	12	-11	-1	26*	-28
Cc1cccc(C)c1-n1nnnc1C(c1ccccc1)N1CCN(C/C=C/c2ccccc2)CC1 (stereo not given)	0	-7	-26	-7	61*	7
Cc1ccc(S(=O)(=O)N2CCN(Cc3csc(C)n3)CC2)cc1	0	-2	-2	-3	1	7
Cc1ccccc1-c1nnn(Cc2cccc(S(=O)(=O)N3CCOCC3)c2)n1	15*	8	-11	4	19	-5
CCCCCCCCCCCCCCCC[n+]1cccc2ccccc21	-1	12	-25	-13	47*	-1
O=C1/C(=C/c2ccc(F)cc2)CCC1C1CCCC1 (stereo not given)	0	24*	7	-3	-16	-12
COC(=O)c1c(NC(=S)NN2CCN(C)CC2)sc2c1CCC(C)C2 (stereo not given)	3	-8	11	-2	-7	15
CCOC(=O)C1=C(C)S/C(=C\N(C)C)C1=O	0	3	8	8	-29	8
C1=CN2CCC1C(c1ccccc1)C2 (stereo not given)	0	7	-14	50*	73*	2
O=S(=O)(Nc1nccs1)c1ccc(NS(=O)(=O)c2c(F)cc(F)c(Cl)c2F)cc1	0	-15	6	-2	-13	18
CCCCn1c(C23CC4CC(CC(C4)C2)C3)n[nH]c1=S	0	-2	-17	-8	21	4
Cc1c(O)ccc(/C=N/Nc2nc(-c3cccnc3)nc3ccccc23)c1O	6	-1	-8	1	32*	4
CCC(C(=O)Nc1ccc(C)cc1)c1ccccc1 (stereo not given)	1	-8	-2	-3	8	8
CCOC(=O)c1c(NC(=O)CN2C(=O)NC(C)(c3ccc(OC(F)F)cc3)C2=O)sc(C)c1C (stereo not given)	9	6	13	18*	14	30
Cc1ccc(S(=O)(=O)N2CCN(C(=O)COC(=O)c3cncc(Br)c3)CC2)c(C)c1	0	-1	6	-2	-10	-5
CCc1noc(C)c1C(=O)NNC(=O)c1ccccc1F	0	-6	14	0	-12	21

Screening results deposited in PubChem by The Scripps Research Institute Molecular Screening Center.
